Out of some 5,500 compounds screened, about 2,000 (36%) were called active. Another 18% or so got no clear call; they are omitted. No stated cut-off is given here; in the data, active means normalized growth mostly below about 0.91 (no sharp cut-off); inconclusive means no clear call, values can overlap the other calls; inactive means mostly above about 0.92. The list shows a part of the results.
Assay: chemical genetic growth profiling, strain panel (AID 1159580);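 further: tested at 20 µM; growth read once vehicle control cultures reached saturation at 30 °C; 1 = growth at the plate median or of vehicle wells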
Conditions: S. cerevisiae deletion strains, growth OD
[1] = locus YAR019C, strain CDC15, stronger effect = lower value
[2] = locus YBL105C, strain PKC1, stronger effect = lower value
[3] = locus YBR135W, strain CKS1, stronger effect = lower value
[4] = locus YBR136W, strain MEC1, stronger effect = lower value
[5] = locus YBR160W, strain CDC28, stronger effect = lower value
[6] = locus YDL017W, strain CDC7, stronger effect = lower value
[7] = locus YDL028C, strain MPS1, stronger effect = lower value
[8] = locus YDL101C, strain DUN1, stronger effect = lower value
[9] = locus YDL108W, strain KIN28, stronger effect = lower value
[10] = locus YDL132W, strain cdc53, stronger effect = lower value
[11] = locus YDL214C, strain PRR2, stronger effect = lower value
[12] = locus YDR052C, strain DBF4, stronger effect = lower value
[13] = locus YDR054C, strain cdc34, stronger effect = lower value
[14] = locus YDR226W, strain ADK1, stronger effect = lower value
[15] = locus YDR477W, strain SNF1, stronger effect = lower value
[16] = locus YER123W, strain YCK3, stronger effect = lower value
[17] = locus YER133W, strain GLC7, stronger effect = lower value
[18] = locus YFL009W, strain cdc4, stronger effect = lower value
[19] = locus YFL029C, strain CAK1, stronger effect = lower value
[20] = locus YFR003C, strain YPI1, stronger effect = lower value
[21] = locus YFR019W, strain FAB1, stronger effect = lower value
[22] = locus YFR028C, strain CDC14, stronger effect = lower value
[23] = locus YGR040W, strain KSS1, stronger effect = lower value
[24] = locus YGR052W, strain FMP48, stronger effect = lower value
[25] = locus YGR092W, strain DBF2, stronger effect = lower value
[26] = locus YHR030C, strain SLT2, stronger effect = lower value
[27] = locus YHR079C, strain IRE1, stronger effect = lower value
[28] = locus YHR082C, strain KSP1, stronger effect = lower value
[29] = locus YHR205W, strain SCH9, stronger effect = lower value
[30] = locus YIL147C, strain SLN1, stronger effect = lower value
[31] = locus YJL095W, strain BCK1, stronger effect = lower value
[32] = locus YJL128C, strain PBS2, stronger effect = lower value
[33] = locus YJL157C, strain FAR1, stronger effect = lower value
[34] = locus YJR016C, strain ILV3, stronger effect = lower value
[35] = locus YJR066W, strain TOR1 (second series), stronger effect = lower value
[36] = locus YJR066W, strain TOR1, stronger effect = lower value
[37] = locus YKL048C, strain ELM1, stronger effect = lower value
[38] = locus YKL067W, strain YNK1, stronger effect = lower value
[39] = locus YKL101W, strain HSL1, stronger effect = lower value
[40] = locus YKL193C, strain SDS22, stronger effect = lower value
[41] = locus YKL203C, strain TOR2, stronger effect = lower value
[42] = locus YLR113W, strain HOG1, stronger effect = lower value
[43] = locus YLR133W, strain CKI1, stronger effect = lower value
[44] = locus YLR403W, strain SFP1, stronger effect = lower value
[45] = locus YML070W, strain DAK1, stronger effect = lower value
[46] = locus YMR001C, strain CDC5, stronger effect = lower value
[47] = locus YMR205C, strain PFK2 (second series), stronger effect = lower value
[48] = locus YMR277W, strain FCP1, stronger effect = lower value
[49] = locus YNL006W, strain LST8, stronger effect = lower value
[50] = locus YNL020C, strain ARK1, stronger effect = lower value
[51] = locus YNL161W, strain CBK1, stronger effect = lower value
[52] = locus YNL183C, strain NPR1, stronger effect = lower value
[53] = locus YNL207W, strain RIO2, stronger effect = lower value
[54] = locus YNL222W, strain SSU72, stronger effect = lower value
[55] = locus YNL307C, strain MCK1 (second series), stronger effect = lower value
[56] = locus YOL078W, strain AVO1, stronger effect = lower value
[57] = locus YOL136C, strain PFK27, stronger effect = lower value
[58] = locus YOR061W, strain CKA2, stronger effect = lower value
[59] = locus YOR119C, strain RIO1, stronger effect = lower value
[60] = locus YOR231W, strain MKK1, stronger effect = lower value
[61] = locus YOR329C, strain SCD5, stronger effect = lower value
[62] = locus YPL031C, strain PHO85, stronger effect = lower value
[63] = locus YPL153C, strain RAD53, stronger effect = lower value
[64] = locus YPL209C, strain IPL1, stronger effect = lower value
[65] = locus YPL256C, strain CLN2, stronger effect = lower value
[66] = locus YPR025C, strain CCL1, stronger effect = lower value
[67] = locus YPR106W, strain ISR1, stronger effect = lower value
[68] = locus YPR111W, strain DBF20, stronger effect = lower value
[69] = strain NNK1, stronger effect = lower value
[70] = strain TSCII, stronger effect = lower value
[71] = locus YAL013W, strain DEP1, stronger effect = lower value
[72] = locus YBR229C, strain ROT2, stronger effect = lower value
[73] = locus YCL061C, strain MRC1, stronger effect = lower value
[74] = locus YDR150W, strain NUM1, stronger effect = lower value
[75] = locus YEL061C, strain CIN8, stronger effect = lower value
[76] = locus YGR078C, strain PAC10, stronger effect = lower value
[77] = locus YHR087W, strain rtc3, stronger effect = lower value
[78] = locus YJR043C, strain POL32, stronger effect = lower value
[79] = locus YJR075W, strain HOC1, stronger effect = lower value
[80] = locus YLR039C, strain RIC1, stronger effect = lower value
[81] = locus YLR058C, strain SHM2 (second series), stronger effect = lower value
[82] = locus YLR085C, strain ARP6, stronger effect = lower value
[83] = locus YLR262C, strain YPT6, stronger effect = lower value
[84] = locus YML094W, strain GIM5, stronger effect = lower value
[85] = locus YMR219W, strain ESC1, stronger effect = lower value
[86] = locus YMR263W, strain SAP30, stronger effect = lower value
[87] = locus YNL153C, strain GIM3, stronger effect = lower value
[88] = locus YNL298W, strain CLA4 (second series), stronger effect = lower value
[89] = locus YNL322C, strain KRE1, stronger effect = lower value
[90] = locus YNR030W, strain Alg12, stronger effect = lower value
[91] = locus YPL055C, strain LGE1, stronger effect = lower value
[92] = locus YPL241C, strain CIN2, stronger effect = lower value
[93] = locus YPR135W, strain CTF4, stronger effect = lower value

Measured: normalized growth

N#CCC(=O)NNC(=S)Nc1ccc(Cl)c(Cl)c1
inactive: [1] 0.991 | [2] 0.985 | [3] 0.981 | [4] 0.983 | [5] 0.991 | [6] 0.987 | [7] 0.986 | [8] 0.981 | [9] 0.98 | [10] 0.974 | [11] 0.938 | [12] 0.988 | [13] 0.98 | [14] 0.982 | [15] 0.929 | [16] 0.895 | [17] 0.92 | [18] 0.98 | [19] 0.989 | [20] 0.979 | [21] 0.969 | [22] 0.979 | [23] 0.93 | [24] 0.955 | [25] 0.965 | [26] 0.931 | [27] 0.965 | [28] 1.04 | [29] 0.96 | [30] 0.986 | [31] 0.932 | [32] 0.943 | [33] 0.931 | [34] 0.978 | [35] 0.913 | [36] 1.07 | [37] 0.97 | [38] 0.936 | [39] 0.942 | [40] 0.975 | [41] 1.01 | [42] 0.881 | [43] 0.96 | [44] 0.963 | [45] 0.93 | [46] 0.979 | [47] 0.942 | [48] 0.982 | [49] 0.984 | [50] 0.964 | [51] 0.981 | [52] 1.04 | [53] 0.978 | [54] 0.984 | [55] 0.962 | [56] 0.975 | [57] 0.95 | [58] 0.95 | [59] 0.988 | [60] 0.975 | [61] 0.985 | [62] 0.916 | [63] 0.916 | locus YPL204W, strain HRR25, stronger effect = lower value 0.917 | [64] 0.987 | [65] 0.956 | [66] 0.988 | [67] 0.975 | [68] 0.976 | [69] 0.988 | [70] 0.983

Cc1c(Cl)cccc1NC(=S)Nc1ccc(Cl)cc1C(=O)c1ccccc1
inactive: [71] 0.999 | [72] 0.991 | [73] 0.985 | [8] 0.993 | [74] 0.987 | [75] 1 | [76] 0.968 | [26] 0.894 | [77] 0.99 | [78] 0.989 | [79] 0.971 | [80] 0.907 | [81] 1.01 | [82] 0.969 | [83] 0.946 | [84] 0.98 | [85] 0.991 | [86] 0.993 | locus YMR307W, strain GAS1, stronger effect = lower value 0.924 | [87] 0.984 | [88] 0.987 | [89] 0.986 | [90] 0.969 | [91] 0.98 | [92] 0.969 | [93] 0.956

O=C(NNC(=S)Nc1ccc(F)cc1)c1ccccc1Cl
active: locus YOL006C, strain TOP1, stronger effect = lower value 0.629
inactive: [71] 0.987 | [72] 1 | [73] 1 | [8] 1.04 | locus YDL134C, strain PPH21, stronger effect = lower value 0.976 | [74] 0.987 | [75] 0.958 | [76] 0.972 | locus YGR229C, strain SMI1, stronger effect = lower value 0.97 | [26] 0.948 | [77] 0.977 | [78] 1.01 | [79] 1.01 | locus YKL190W, strain CNB1, stronger effect = lower value 0.966 | [80] 0.933 | [81] 0.98 | [82] 0.897 | [83] 0.963 | [84] 0.96 | [85] 1.01 | [86] 0.977 | locus YNL128W, strain TEP1, stronger effect = lower value 0.971 | [87] 1.01 | [88] 0.923 | [89] 0.997 | [90] 0.94 | [91] 0.921 | [92] 1.01 | [93] 0.982

O=C(c1ccccc1)c1cc(Cl)ccc1NC(=S)Nc1ccc(F)cc1
active: [42] 0.858
inactive: [1] 0.984 | [2] 0.992 | [3] 0.99 | [4] 0.987 | [5] 0.998 | [6] 0.996 | [7] 0.994 | [8] 0.996 | [9] 0.985 | [10] 0.992 | [11] 0.968 | [12] 0.994 | [13] 0.994 | [14] 0.993 | [15] 0.982 | [16] 0.95 | [17] 0.977 | [18] 0.986 | [19] 0.987 | [20] 0.988 | [21] 0.945 | [22] 0.991 | [23] 0.967 | [24] 1.02 | [25] 0.989 | [26] 0.97 | [27] 0.997 | [28] 1.12 | [29] 0.988 | [30] 0.994 | [31] 0.988 | [32] 0.947 | [33] 0.962 | [34] 0.988 | [35] 0.937 | [36] 1.05 | [37] 0.99 | [38] 0.968 | [39] 0.971 | [40] 0.991 | [41] 1 | [43] 0.983 | [44] 0.974 | [45] 0.978 | [46] 0.995 | [47] 0.977 | [48] 0.976 | [49] 0.992 | [50] 0.983 | [51] 0.992 | [52] 1.02 | [53] 0.992 | [54] 0.987 | [55] 0.968 | [56] 0.999 | [57] 0.969 | [58] 0.973 | [59] 1.05 | [60] 0.994 | [61] 0.993 | [62] 0.969 | [63] 0.988 | [64] 0.993 | [65] 0.985 | [66] 0.99 | [67] 0.997 | [68] 0.963 | [69] 0.995 | [70] 0.991
